The list is not random: actives were taken first. Their share in the collection is about 19%.
KB-V1 cytotox: kills drug-selected multidrug resistant KB-V1 cells; KB-V1 MDR cells viability, CellTiter-Glo, 72 h; actives 3.4% (n = 400,000); Potency, µM (top dose mostly 46.1 µM), most hits filed as cytotoxic; further: nearly all actives have a fitted effect of over 60% in size
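Drug-selected KB-V1 cells, grown in DMEM lacking phenol red with 10% FBS, receive compound titrations; after three days at 37 degrees C, surviving cell ATP is quantified by CellTiter-Glo luminescence and responses normalized and curve-fitted.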
HT1080 IDH1KD tx: HT-1080 IDH1 knockdown cell toxicity (counter line); HT-1080 IDH1 knockdown viability, ATP luminescence, 48 h; Potency, µM (highest dose often 46.1 µM), inactives show at the top dose activity, negative = toxicity, most hits filed as cytotoxic; actives 2% (n = 360,000);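 further: 0% = DMSO wells and -100% = cell-free medium wells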
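Assay cells: HT-1080 with IDH1 knockdown, 750 per well, RPMI/5% FBS. Exposure: 48 h at 37 °C following 2 h pre-incubation. Read: CellTiter-Glo luminescence; fitted concentration-response, curve class assigned.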
HT1080-NT tox: kills 2HG-producing HT-1080-NT fibrosarcoma cells; HT-1080-NT fibrosarcoma viability, CellTiter-Glo ATP luminescence, 48 h; Potency, µM (titrated, usually from 46.1 µM), without a hit: top-dose activity, negative = less viability, usual class: cytotoxic; actives 1.6% (n = 360,000); AID 686970;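 further: NT is the 2HG producing partner of a matched IDH1 knockdown line; 0% = DMSO-treated cells and -100% = media-only wells without cells; nearly all actives have a fitted effect of over 55% in size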
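Read-out is CellTiter-Glo luminescence after 10 minutes at room temperature, following 48 hours' compound treatment of HT-1080-NT cells (750 cells/well, RPMI, 5% FBS, 37 degrees C).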
KB-3-1 tox: KB-3-1 parental cell cytotoxicity; KB-3-1 viability, CellTiter-Glo ATP luminescence, 72 h; Potency, µM (top dose mostly 46.1 µM), usual class: cytotoxic; actives 1.4% (n = 400,000); AID 1347075; further: nearly all actives have a fitted effect of over 60% in size
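Parental KB-3-1 adenocarcinoma cells in phenol-red-free DMEM with 10% FBS were pin-treated with compounds at several concentrations, incubated 72 h at 37 °C, and viability read by CellTiter-Glo luminescence; concentration-effect curves were fitted after normalization.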
DT40 TDP1 no CPT: qHTS for Inhibitors of human tyrosyl-DNA phosphodiesterase 1 (TDP1): qHTS in cells in absence of CPT | AID 686978, 2013 | Potency, µM (highest dose often 46.2 µM), inactives show at the top dose activity change, negative = growth inhibition, usual class: inhibitors | DT40 Tdp1-/- hTDP1 cells, no CPT, ATP luminescence, 48 h | actives 15% (n = 420,000); further: nearly all actives have a fitted effect of over 55% in size
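Growth kinetics read by CellTiter-Glo luminescence after ≥48 hr at 37 °C. Cells: DT40 Tdp1-/- stably carrying human TDP1, 400 per well, compound exposure in the absence of CPT (DMSO vehicle).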
DT40 TDP1 CPT: DT40-hTDP1 cell growth loss with CPT. chicken DT40 Tdp1-/-;hTDP1 cells + 20 nM CPT, ATP luminescence, 48 h. Potency, µM (highest dose often 46.2 µM), for the others: at the top dose activity change, negative = growth inhibition, actives largely listed as inhibitors. actives 12% (n = 420,000). AID 686979; further: nearly all actives have a fitted effect of over 55% in size
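Cell growth measured by CellTiter-Glo luminescence after a minimum 48 h, 37 C compound exposure with 20 nM CPT in Tdp1-knockout DT40 cells stably expressing hTDP1, seeded 400/well; qHTS titration format.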
* marks the source's active call; other numbers are inactive results; i = inactive; u = inconclusive; x = not tested or not shown; + = active, no number. The call rests on the fitted dose curve; in most records, active means well fitted curve in the direction sought with a large enough effect; inconclusive means small, poorly fitted or top-dose-only effect, or another doubt; inactive means no such curve, though single readings can be large; an effect the other way counts as inactive or inconclusive. Unless noted, on the % scale 0 is the no-effect control and ±100 the full control effect; potency means the concentration at half of the fitted maximal effect.

SMILES	KB-V1 cytotox	HT1080 IDH1KD tx	HT1080-NT tox	KB-3-1 tox	DT40 TDP1 no CPT	DT40 TDP1 CPT
Cc1ccc(S(=O)(=O)c2c(C)nn(C(C)(C)C)c2OC(=O)c2ccco2)cc1	i	u	23.1µM*	i	u	-23.8%
CCc1nnc(NC(=O)C2CCCN(c3nc4ccccc4s3)C2)s1 (stereo not drawn)	14.6µM*	-2.4%	7.1%	i	-19.9%	-25.6%
Cc1cccc(S(=O)(=O)NC(=O)C2(C)CCN2C(=O)c2ccccc2CCc2ccccc2)c1 (stereo not drawn)	i	-2.2%	u	i	+	u
COc1ccc(NC(=O)C[C@H]2C(=O)N(Cc3ccccc3)C[C@@H]2Cc2ccccc2)cc1	u	-17.7%	-19.4%	i	u	18.4µM*
CC(=O)C1=C(C)NC(SCC(=O)c2ccc(Cl)cc2)=C(C#N)C1CC(C)C (stereo not drawn)	20.6µM*	6.2%	20.6%	i	u	-23.3%
CC(C)=C(NC(=O)c1ccccc1)C(=O)NCc1ccccc1	i	17.1%	25.3%	i	-17.7%	-17.6%
CCCSCCCNC(=O)c1ccc(Cn2c(=O)c3cccn3c3cccnc32)cc1	x	x	x	x	-23.5%	1.6%
COc1cc(OC)c(/C=C/c2cc3ccccc3c[n+]2C)c(OC)c1	i	x	x	0.92µM*	1µM*	0.501µM*
COc1cc(C(=O)Oc2cccc(/C=N/NC(=O)c3cccnc3)c2)cc(OC)c1OC	i	18.4µM*	u	i	9.2µM*	6.51µM*
CCOc1ccc(CSC(=N)N)cc1Cl	i	-10.6%	-5.8%	i	11.6µM*	14.6µM*
CNCc1ccccc1Sc1ccc(O)c(O)c1	23.1µM*	u	-11.5%	i	4.11µM*	2.59µM*
Cc1cccc(N2CCN(C(=O)COc3cc4oc(=O)cc(C)c4cc3Cl)CC2)c1C	i	9.8%	10.4%	i	-12.5%	-24.6%
CCOC(=O)c1nn(-c2ccc(C)cc2)cc1C(=O)c1ccccc1	u	-7.6%	-8.5%	i	-23.0%	-12.3%
COc1ccc(C(CCN2CCCCC2)c2c(O)cc(OC)cc2OC)cc1 (stereo not drawn)	i	-9.9%	-0.4%	i	18.4µM*	18.4µM*
COc1ccc(S(=O)(=O)Cc2ccc(C(=O)NCc3ccccc3OC)o2)cc1	i	-5.4%	-10.3%	i	-23.7%	20.6µM*
COCCNC(=O)C(c1ccco1)N(C(=O)Cn1nnc2ccccc21)c1cccc(C)c1C (stereo not drawn)	i	13.8%	13.6%	i	u	-6.7%
Cc1ccc(C)c(N2CCN(C(=O)Cc3ccc(-n4c(=O)[nH]c5ccsc5c4=O)cc3)CC2)c1	i	-14.3%	-7.7%	i	u	u
O=C(NC1CCCCCC1)C1CCN(c2nc3ccccc3o2)CC1	u	7.7%	-0.6%	i	16.4µM*	u
CC(C)C[C@@H]1Cc2[nH]c(=S)[nH]c(=O)c2[C@H](C)O1	u	2.2%	6.5%	u	u	-0.2%
CCn1c2ccccc2c2nnc(SCCN3CCCCC3)nc21	i	-10.7%	-9.2%	i	u	25.9µM*
Nc1ncc(-c2ccccc2)c(-c2ccc(O)cc2O)n1	u	u	u	u	u	-6.9%
Cc1cc(C)c2c(C)nn(-c3ccccc3)c2n1	i	8.0%	-1.0%	i	-21.9%	4.3%
COC(=O)c1ccc(COC(=O)CCNS(=O)(=O)c2ccc(C)c(C)c2)cc1	i	0.3%	-1.2%	i	-14.9%	2.7%
CCOc1ccc(NC(=O)CN(C)C(=O)CSCc2cccc(C)c2)cc1OCC	i	1.1%	3.2%	i	-5.0%	-22.5%
Cc1ccccc1NS(=O)(=O)c1ccc(C(=O)N2CCCCCC2)cc1	i	-24.3%	-7.9%	i	u	u
SMILES	KB-V1 cytotox	HT1080 IDH1KD tx	HT1080-NT tox	KB-3-1 tox	DT40 TDP1 no CPT	DT40 TDP1 CPT
COc1ccc(C(CCN2CCCC2)c2c(O)cc(OC)cc2OC)cc1 (stereo not drawn)	i	-1.8%	-3.4%	i	u	18.4µM*
Cc1ccc(C(=O)NC(=S)c2c(C)cc3ccccn23)cc1	i	-13.5%	-4.4%	i	u	u
CCc1nc2ccccc2c(NC(=O)CN2CC(C)CC(C)C2)c1C (stereo not drawn)	i	-12.2%	-2.2%	i	u	u
COc1ccc(CNS(=O)(=O)c2ccc3c(c2)N(C(C)=O)CC(C)S3)cc1 (stereo not drawn)	i	-14.4%	-15.8%	u	9.2µM*	u
Cc1ccc(OCc2n[nH]c(=S)n2C2CCCCC2)cc1	u	0.0%	-23.5%	i	18.4µM*	29.1µM*
COc1ccc2c(c1)OC[C@H]1[C@H]2N2C(=O)CN(Cc3ccc(F)cc3)C(=O)[C@@]2(C)[C@H]1c1ccccc1	u	-7.8%	-8.9%	u	u	u
Oc1ccc(-c2cnns2)c(O)c1	i	-28.1%	-17.9%	i	4.61µM*	4.11µM*
COc1ccc(N2CCN(C(CNC(=O)C(=O)NCC3CCCO3)c3ccco3)CC2)cc1 (stereo not drawn)	4.11µM*	-0.2%	0.0%	i	-14.6%	-23.1%
CCC(=O)O/N=C(\N)c1ccc(Oc2cc(C)c(Cl)c(C)c2)c([N+](=O)[O-])c1	i	-1.3%	-3.7%	u	u	-13.0%
CCNc1ncc2nc(-c3ccccc3)c(=O)n(CCc3ccccc3)c2n1	x	x	x	x	-11.5%	1.8%

High-throughput results: PubChem, National Center for Advancing Translational Sciences (NCATS)
